We go through 40 molecules from PubChem BioAssay (NCATS).

SMILES strings stand for the structures. Several values for one entry are separate records, joined by “and”; a condition that tells them apart may be missing. Identical values can stand only once. Activity calls are given as the source filed them. The call rests on the fitted dose curve; in most records, active means well fitted activation curve with a large enough effect; inconclusive means small, poorly fitted or top-dose-only effect; inactive means flat fitted curve, though single readings scatter.

Peroxisome proliferator-activated receptor alpha (Homo sapiens), sequence (Q07869 whole entry, looked up): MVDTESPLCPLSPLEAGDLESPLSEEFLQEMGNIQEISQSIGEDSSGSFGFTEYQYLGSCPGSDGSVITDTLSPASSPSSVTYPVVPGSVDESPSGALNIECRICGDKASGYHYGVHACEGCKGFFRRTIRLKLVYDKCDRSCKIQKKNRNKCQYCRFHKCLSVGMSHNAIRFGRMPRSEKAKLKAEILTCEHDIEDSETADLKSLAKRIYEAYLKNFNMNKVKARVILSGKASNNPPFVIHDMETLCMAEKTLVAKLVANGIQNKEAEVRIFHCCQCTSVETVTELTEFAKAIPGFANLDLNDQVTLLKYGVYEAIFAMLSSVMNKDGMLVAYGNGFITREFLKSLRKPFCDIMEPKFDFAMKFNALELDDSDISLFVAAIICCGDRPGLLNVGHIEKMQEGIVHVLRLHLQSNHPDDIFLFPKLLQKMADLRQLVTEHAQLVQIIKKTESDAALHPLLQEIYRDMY

The target of the assay is Peroxisome proliferator-activated receptor alpha (Homo sapiens) (UniProt Q07869). Briefly: qHTS assay for small molecule agonists of the peroxisome proliferator-activated receptor alpha (PPARalpha) signaling pathway (AID 651778). Further: % of control where 0% means no effect. To be noted: PathHunter PPARalpha complementation, chemiluminescence, 6 h; max response: stronger effect = higher value. From the text:
National Center for Advancing Translational Sciences [NCATS]
NIH Chemical Genomics Center [NCGC]
U.S. Environmental Protection Agency [EPA]
National Institutes of Environmental Health Sciences [NIEHS]
National Toxicology Program [NTP]
The Peroxisome proliferator-activated receptors (PPARs) are lipid-activated transcription factors of the nuclear receptor superfamily with three distinct subtypes (alpha, garmma and beta/delta). All these subtypes heterodimerize with retinoid X receptor and have different physiological functions. PPARalpha is highly expressed in tissues with high rates of mitochondrial fatty acid oxidation, such as liver, heart, muscle, kidney and cells of the arterial wall. PPARalpha is a major regulator of lipid metabolism and energy homeostasis.
A cell based assay was used to identify activators of PPARalpha. The assay detects binding of a ligand to PPARalpha leading to its activation, translocation and complementation thus forming a functional enzyme capable of hydrolyzing the substrate molecule and generating chemiluminescent signal.
2,000 cells in 6 uL/well were dispensed into white wall/solid bottom 1536-well plates using a Multidrop Combi (Thermo Scientific) dispenser. After incubation 37 C and 5% CO2 overnight, 23 nL compound or DMSO only were transferred by a pin tool. The plates were incubated for 6 hr at 37 C and 5% CO2. 3 ul PathHunter detection reagent (Discoverx) was then added to each well and following 60 min incubation at room temperature, chemiluminescence was quantified on a ViewLux CCD-based plate reader.
Consider `Brc1ccc(Oc2ccccc2)cc1`, for which the max response was -0.584% (inactive). On to `COC(=O)c1ccccc1S(=O)(=O)NC(=O)N(C)c1nc(C)nc(OC)n1`, for which the max response is -1.41% (inactive). Regarding `Clc1ccc(C(c2ccc(Cl)cc2)C(Cl)Cl)cc1`, the max response was 16.9% (inactive). In the case of `CNC(=O)Oc1cc(C)c(SC)c(C)c1` it was 0.9% (inactive). As for `C/C(=N\C(N)=O)N(C)Cc1ccc(Cl)nc1`, the max response is -1.45% (inactive). Turning to `CCC(C)(CC)c1cc(NC(=O)c2c(OC)cccc2OC)on1`, the max response is -1.49% (inactive). Turning to `C#CC(C)(C)NC(=O)c1cc(Cl)cc(Cl)c1`, the max response was 7.64% (inactive).

With `O=C(Nc1ccccc1)Nc1ccnc(Cl)c1`, the max response was -0.317% (inactive). The value for `O=S(=O)(c1ccc(Cl)cc1)c1cc(Cl)c(Cl)cc1Cl` was -3.59% (inactive); that for `CCS(=O)(=O)c1cccnc1S(=O)(=O)NC(=O)Nc1nc(OC)cc(OC)n1` was -2.57% (inactive); that for `O=C(O)[C@@H]1[C@H](C(=O)O)[C@@]2(Cl)C(Cl)=C(Cl)[C@]1(Cl)C2(Cl)Cl` was 0.99% (inactive). Take `CCOP(=O)(OCC)OP(=O)(OCC)OCC`: the max response was -1.23% (inactive). As to `C#CCN1C(=O)COc2cc(F)c(N3C(=O)C4=C(CCCC4)C3=O)cc21`, the max response is -2.95% (inactive).

As to `Cc1cc(Cl)ccc1OCC(=O)O`, the max response is 0.459% (inactive) and -1.12% (inactive). As for `C#CCC1=C(C)[C@H](OC(=O)[C@H]2[C@H](C=C(C)C)C2(C)C)CC1=O`, the max response is 3.44% (inactive).

As for `CCOCn1c(-c2ccc(Cl)cc2)c(C#N)c(Br)c1C(F)(F)F`, the max response was 14.2% (inactive). For the molecule `CC(C)N(C(=O)CCl)c1ccccc1`, the max response is -1.12% (inactive). Regarding `O=[N+]([O-])C(Br)Br`, the max response is -3.58% (inactive). In the case of `CC(C)=C[C@@H]1[C@@H](C(=O)OCN2C(=O)C3=C(CCCC3)C2=O)C1(C)C`, the max response is -0.573% (inactive). In the case of `CCC(C)c1cc([N+](=O)[O-])cc([N+](=O)[O-])c1O` (stereo not given), the max response was -1.93% (inactive).

In the case of `CS/C(C)=N/OC(=O)N(C)SN(C)C(=O)O/N=C(\C)SC`, the max response was -1.01% (inactive). For `CCc1cc(C)cc(CC)c1-c1c(OC(=O)C(C)(C)C)n2n(c1=O)CCOCC2`, the max response is -1.33% (inactive). As to `CC1(C)CON(Cc2ccccc2Cl)C1=O`, the max response was 0.0347% (inactive).

For the molecule `CC[C@H]1CCCC(O[C@H]2CC[C@H](N(C)C)[C@@H](C)O2)[C@@H](C)C(=O)C2=C[C@@H]3[C@@H](C=C[C@@H]4C[C@@H](O[C@@H]5O[C@@H](C)[C@H](OC)[C@@H](OC)[C@H]5OC)C[C@@H]34)[C@@H]2CC(=O)O1` (stereo not given in full), the max response was -2.17% (inactive). In the case of `CCOP(=O)(OCC)OC(Cl)C(Cl)(Cl)Cl` (stereo not given), the max response was -2.65% (inactive). Regarding `N#CCNC(=O)c1cnccc1C(F)(F)F`, the max response was -0.401% (inactive). Take `CC(C1CC1)C(O)(Cn1cncn1)c1ccc(Cl)cc1` (stereo not given): the max response was -1.34% (inactive).

With `CCOP(=O)(NC(C)C)Oc1ccc(S(C)=O)c(C)c1` (stereo not given), the max response was -2.3% (inactive). As to `COc1cc(OC)nc(NC(=O)NS(=O)(=O)c2cc(NC=O)ccc2C(=O)N(C)C)n1`, the max response is -4.09% (inactive). In the case of `CCOP(=O)(NC(C)C)Oc1ccc(S(C)(=O)=O)c(C)c1` (stereo not given) it was -2.16% (inactive); in that of `CC1=NNC(=O)N(/N=C/c2cccnc2)C1`, -0.256% (inactive).

As for `CC1(C)CCC(Cc2ccc(Cl)cc2)C1(O)Cn1cncn1` (stereo not given), the max response is -1.67% (inactive). The value for `Cc1cc(C)nc(NC(=O)NS(=O)(=O)c2ccccc2C(=O)OC2COC2)n1` was -2.96% (inactive). Turning to `OC(c1ccc(Cl)cc1)(c1ccc(Cl)cc1)C(Cl)(Cl)Cl`, the max response was -0.474% (inactive). Consider `COP(=O)(OC)OC(Br)C(Cl)(Cl)Br` (stereo not given), for which the max response was -1.63% (inactive). For `CC(C)(C)OOC(C)(C)c1ccc(C(C)(C)OOC(C)(C)C)cc1`, the max response was 0.719% (inactive). As to `CC(C)NC(=O)N1CC(=O)N(c2cc(Cl)cc(Cl)c2)C1=O`, the max response was 0.394% (inactive). In the case of `c1ccc2cc3c(cc2c1)-c1cccc2cccc-3c12` it was 13.7% (inactive) and 0.159% (inactive); in that of `CNC(=O)/C=C(\C)OP(=O)(OC)OC`, -1.97% (inactive); in that of `O=[N+]([O-])c1cc(C(F)(F)F)c(Cl)c([N+](=O)[O-])c1Nc1ncc(C(F)(F)F)cc1Cl`, -9.03% (inactive).
